Each structure is given as a SMILES string. For some of these results: Potency and affinity values are given separately.

Common to all, as to set-up: scale not given: direction of the effect not stated beside the values
For experiment [1], the target named is Protein translocase subunit SecA (Escherichia coli (strain K12)) (UniProt P10408). Kind of experiment: Assay to Identify E. coli SecA ATPase Inhibitors. The format is functional. The note with it: 30 µM.
The target of experiment [2] is T1, Ubiquitin-activating enzyme e1, putative (Leishmania donovani (strain BPK282A1)) (UniProt E9BSI1).
T1 sequence (whole entry): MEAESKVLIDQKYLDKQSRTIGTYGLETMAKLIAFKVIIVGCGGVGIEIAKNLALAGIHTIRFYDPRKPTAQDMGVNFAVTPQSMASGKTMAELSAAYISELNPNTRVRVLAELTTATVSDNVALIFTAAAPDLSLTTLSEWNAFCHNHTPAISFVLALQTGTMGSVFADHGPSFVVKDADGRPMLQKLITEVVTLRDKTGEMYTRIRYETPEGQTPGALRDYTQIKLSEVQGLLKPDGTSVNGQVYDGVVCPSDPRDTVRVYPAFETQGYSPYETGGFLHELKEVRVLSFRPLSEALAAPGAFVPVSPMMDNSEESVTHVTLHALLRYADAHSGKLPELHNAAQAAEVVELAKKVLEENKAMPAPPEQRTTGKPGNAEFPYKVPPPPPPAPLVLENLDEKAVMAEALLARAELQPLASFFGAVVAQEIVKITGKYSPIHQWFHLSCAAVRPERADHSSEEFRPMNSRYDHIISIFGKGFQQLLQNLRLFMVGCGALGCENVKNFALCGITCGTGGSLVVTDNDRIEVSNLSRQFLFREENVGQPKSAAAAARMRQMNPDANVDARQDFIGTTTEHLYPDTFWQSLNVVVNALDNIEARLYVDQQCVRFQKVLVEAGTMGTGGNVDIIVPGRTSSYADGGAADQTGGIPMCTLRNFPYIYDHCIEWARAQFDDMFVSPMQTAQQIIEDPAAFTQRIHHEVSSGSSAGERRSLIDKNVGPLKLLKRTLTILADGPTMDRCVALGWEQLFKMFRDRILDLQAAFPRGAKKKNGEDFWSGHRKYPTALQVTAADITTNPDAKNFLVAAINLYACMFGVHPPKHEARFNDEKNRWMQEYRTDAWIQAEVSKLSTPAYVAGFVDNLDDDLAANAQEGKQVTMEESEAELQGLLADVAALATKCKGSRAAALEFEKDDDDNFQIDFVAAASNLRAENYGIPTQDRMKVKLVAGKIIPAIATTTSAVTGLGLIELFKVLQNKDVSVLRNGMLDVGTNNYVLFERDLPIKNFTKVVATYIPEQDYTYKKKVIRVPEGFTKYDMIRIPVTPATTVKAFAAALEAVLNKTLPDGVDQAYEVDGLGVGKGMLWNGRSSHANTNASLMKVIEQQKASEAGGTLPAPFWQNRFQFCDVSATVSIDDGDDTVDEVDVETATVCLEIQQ
Kind of experiment: Leishmania donovani Ubiquitin Activating Enzyme (LdE1). The note with it: 30 µM. The format is functional.

The target in experiment [3] is AMP-activated protein kinase, AMPK (Homo sapiens) (UniProt P54646+O43741+P54619+Q9UGJ0+Q9Y478+Q13131+Q9UGI9). Kind of experiment: AMP-dependent Kinase enzyme assay. An in vitro enzyme assay that detects ADP turnover that is directly proportional to AMPK activity. This uses naive AMPK that is activated during the assay with MK-8722. The format is functional. The note with it: 30 µM.

Experiment [4] concerns the target Sialic acid-binding Ig-like lectin 9 (Homo sapiens) (UniProt Q9Y336). Kind of experiment: Hs-Siglec9 ALPHAscreen SOP 20170721. Conditions: 10 µM. On the technique in general: Alpha assays give light when donor and acceptor beads are brought close together.
The subject of another experiment is Trypanosoma cruzi. Briefly: Trypanosoma cruzi phosphomannomutase and mannose-1-phosphate guanylyltransferase assay. The format is functional. Conditions: 10 µM.
For experiment [5], the target named is T2, Arginase-2, mitochondrial (Homo sapiens) (UniProt P78540).
T2 sequence (whole entry): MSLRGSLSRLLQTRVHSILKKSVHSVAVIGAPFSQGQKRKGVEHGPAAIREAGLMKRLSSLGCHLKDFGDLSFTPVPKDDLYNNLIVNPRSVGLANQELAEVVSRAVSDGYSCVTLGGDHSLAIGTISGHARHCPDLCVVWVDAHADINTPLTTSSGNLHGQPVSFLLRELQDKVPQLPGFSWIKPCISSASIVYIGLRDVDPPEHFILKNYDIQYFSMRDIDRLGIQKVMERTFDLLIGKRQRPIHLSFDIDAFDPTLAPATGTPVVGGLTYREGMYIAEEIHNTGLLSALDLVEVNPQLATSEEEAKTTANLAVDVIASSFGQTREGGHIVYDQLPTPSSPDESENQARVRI
Briefly: in vitro enzyme assay to detect the production of urea directly proportional to the activity of Arginase II. Further: in the data most compounds retested in dose-response had high values. The format is functional. The note with it: 33.3 µM.

Experiment [6] deals with T3, Proteasome subunit beta (Trypanosoma cruzi) (UniProt O96673).
T3 sequence (whole entry): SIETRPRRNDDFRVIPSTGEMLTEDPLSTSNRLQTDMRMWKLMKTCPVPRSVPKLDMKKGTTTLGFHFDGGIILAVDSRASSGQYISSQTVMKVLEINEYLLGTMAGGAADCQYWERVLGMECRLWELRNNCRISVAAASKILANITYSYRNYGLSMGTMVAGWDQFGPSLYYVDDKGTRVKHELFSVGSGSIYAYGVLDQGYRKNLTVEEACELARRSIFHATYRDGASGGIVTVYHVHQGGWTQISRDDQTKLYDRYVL
Kind of experiment: Trypanosoma cruzi proteasome chymotrypsin-like activity (TcProtChymo) assay. Further: in the data most compounds retested in dose-response had high values. The format is functional. Conditions: 9.37 µM.

A further experiment is filed under the species Homo sapiens. Briefly: To identify inhibition of the IFN signalling (Jak-Stat) pathway via expression of an eGFP reporter gene under the control of an IFN-stimulated response element (ISRE) containing MxA promoter. The note with it: 30 µM. The format is functional. A general note: Reporter assays use an easily measured gene product as a stand-in for the process of interest.

Experiment [7] addresses T4, Tyrosyl-tRNA synthetase, putative (Trypanosoma cruzi (strain CL Brener)) (UniProt Q4DSP6).
T4 sequence (whole entry): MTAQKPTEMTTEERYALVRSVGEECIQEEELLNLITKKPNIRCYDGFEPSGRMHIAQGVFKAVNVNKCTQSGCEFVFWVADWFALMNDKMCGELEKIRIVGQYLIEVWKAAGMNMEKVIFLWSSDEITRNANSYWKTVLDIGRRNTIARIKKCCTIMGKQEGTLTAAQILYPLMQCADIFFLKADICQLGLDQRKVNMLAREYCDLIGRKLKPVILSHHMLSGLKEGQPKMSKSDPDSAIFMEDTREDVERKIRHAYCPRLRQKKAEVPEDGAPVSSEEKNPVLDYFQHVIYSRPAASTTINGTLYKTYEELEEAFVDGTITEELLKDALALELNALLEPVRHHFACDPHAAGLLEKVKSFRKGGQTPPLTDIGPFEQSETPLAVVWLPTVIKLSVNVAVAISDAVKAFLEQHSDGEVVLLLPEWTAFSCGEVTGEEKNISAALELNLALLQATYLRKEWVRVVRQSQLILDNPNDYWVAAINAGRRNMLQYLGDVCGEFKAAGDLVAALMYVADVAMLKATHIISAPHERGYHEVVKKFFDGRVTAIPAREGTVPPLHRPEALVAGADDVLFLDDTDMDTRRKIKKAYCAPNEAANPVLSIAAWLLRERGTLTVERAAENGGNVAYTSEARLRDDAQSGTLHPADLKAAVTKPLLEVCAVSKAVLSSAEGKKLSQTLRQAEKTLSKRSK
Briefly: Trypanosoma cruzi tyrosyl tRNA synthetase (TcYRS) _High Tyrosine SOP. Further: in the data most compounds retested in dose-response had high values. The format is functional. Conditions: 30 µM.

For experiment [8], the target named is T4, Tyrosyl-tRNA synthetase, putative (Trypanosoma cruzi (strain CL Brener)). Briefly: Trypanosoma cruzi tyrosyl tRNA synthetase (TcYRS) SOP. The format is functional. The note with it: 30 µM.
The target in experiment [9] is Chromo domain-containing protein 1 (Saccharomyces cerevisiae (strain ATCC 204508 / S288c) (Baker's yeast)) (UniProt P32657). Kind of experiment: ScCHD-1 Enzyme Inhibition Assay. Further: in the data most compounds retested in dose-response had high values. The format is functional. The note with it: 30 µM.
Chain of Chromo domain-containing protein 1 (Saccharomyces cerevisiae (strain ATCC 204508 / S288c) (Baker's yeast)) (P32657 whole entry, the tested form may be a part): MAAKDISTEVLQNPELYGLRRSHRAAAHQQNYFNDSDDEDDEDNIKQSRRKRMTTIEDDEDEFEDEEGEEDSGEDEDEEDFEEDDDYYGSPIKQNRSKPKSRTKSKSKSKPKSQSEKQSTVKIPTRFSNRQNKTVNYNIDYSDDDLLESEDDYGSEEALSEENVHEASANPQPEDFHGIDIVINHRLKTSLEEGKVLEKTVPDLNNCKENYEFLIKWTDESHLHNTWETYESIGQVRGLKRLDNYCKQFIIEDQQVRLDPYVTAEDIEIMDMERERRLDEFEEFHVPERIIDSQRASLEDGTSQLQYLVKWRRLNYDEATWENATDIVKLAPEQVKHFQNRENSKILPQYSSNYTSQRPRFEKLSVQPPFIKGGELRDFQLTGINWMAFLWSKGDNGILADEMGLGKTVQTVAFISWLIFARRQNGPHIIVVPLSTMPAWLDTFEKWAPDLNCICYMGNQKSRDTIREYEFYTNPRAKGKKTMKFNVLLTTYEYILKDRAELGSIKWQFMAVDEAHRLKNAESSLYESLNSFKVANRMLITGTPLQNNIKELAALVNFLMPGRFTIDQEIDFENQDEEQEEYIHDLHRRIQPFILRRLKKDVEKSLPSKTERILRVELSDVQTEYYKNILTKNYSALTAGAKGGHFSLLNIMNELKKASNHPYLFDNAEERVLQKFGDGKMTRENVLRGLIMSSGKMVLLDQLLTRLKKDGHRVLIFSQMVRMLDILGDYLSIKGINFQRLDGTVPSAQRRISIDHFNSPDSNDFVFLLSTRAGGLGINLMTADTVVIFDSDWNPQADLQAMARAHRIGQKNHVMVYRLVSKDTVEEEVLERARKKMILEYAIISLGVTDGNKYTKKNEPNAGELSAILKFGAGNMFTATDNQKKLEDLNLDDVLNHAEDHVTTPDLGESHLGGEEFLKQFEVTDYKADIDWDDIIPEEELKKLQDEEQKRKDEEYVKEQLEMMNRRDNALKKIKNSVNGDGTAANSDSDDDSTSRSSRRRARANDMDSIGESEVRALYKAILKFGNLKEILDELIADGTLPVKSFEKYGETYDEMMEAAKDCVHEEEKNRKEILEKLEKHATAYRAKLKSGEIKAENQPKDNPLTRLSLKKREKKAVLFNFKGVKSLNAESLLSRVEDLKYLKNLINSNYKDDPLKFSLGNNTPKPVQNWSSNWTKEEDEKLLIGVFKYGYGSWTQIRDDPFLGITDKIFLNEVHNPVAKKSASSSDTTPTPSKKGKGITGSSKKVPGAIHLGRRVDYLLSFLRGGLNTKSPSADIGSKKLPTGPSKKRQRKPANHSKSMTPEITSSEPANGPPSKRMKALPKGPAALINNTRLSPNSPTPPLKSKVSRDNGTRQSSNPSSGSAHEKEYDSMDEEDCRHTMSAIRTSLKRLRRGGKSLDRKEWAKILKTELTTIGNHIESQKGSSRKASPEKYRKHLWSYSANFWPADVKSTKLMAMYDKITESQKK

Chain of Protein translocase subunit SecA (Escherichia coli (strain K12)) (P10408 whole entry): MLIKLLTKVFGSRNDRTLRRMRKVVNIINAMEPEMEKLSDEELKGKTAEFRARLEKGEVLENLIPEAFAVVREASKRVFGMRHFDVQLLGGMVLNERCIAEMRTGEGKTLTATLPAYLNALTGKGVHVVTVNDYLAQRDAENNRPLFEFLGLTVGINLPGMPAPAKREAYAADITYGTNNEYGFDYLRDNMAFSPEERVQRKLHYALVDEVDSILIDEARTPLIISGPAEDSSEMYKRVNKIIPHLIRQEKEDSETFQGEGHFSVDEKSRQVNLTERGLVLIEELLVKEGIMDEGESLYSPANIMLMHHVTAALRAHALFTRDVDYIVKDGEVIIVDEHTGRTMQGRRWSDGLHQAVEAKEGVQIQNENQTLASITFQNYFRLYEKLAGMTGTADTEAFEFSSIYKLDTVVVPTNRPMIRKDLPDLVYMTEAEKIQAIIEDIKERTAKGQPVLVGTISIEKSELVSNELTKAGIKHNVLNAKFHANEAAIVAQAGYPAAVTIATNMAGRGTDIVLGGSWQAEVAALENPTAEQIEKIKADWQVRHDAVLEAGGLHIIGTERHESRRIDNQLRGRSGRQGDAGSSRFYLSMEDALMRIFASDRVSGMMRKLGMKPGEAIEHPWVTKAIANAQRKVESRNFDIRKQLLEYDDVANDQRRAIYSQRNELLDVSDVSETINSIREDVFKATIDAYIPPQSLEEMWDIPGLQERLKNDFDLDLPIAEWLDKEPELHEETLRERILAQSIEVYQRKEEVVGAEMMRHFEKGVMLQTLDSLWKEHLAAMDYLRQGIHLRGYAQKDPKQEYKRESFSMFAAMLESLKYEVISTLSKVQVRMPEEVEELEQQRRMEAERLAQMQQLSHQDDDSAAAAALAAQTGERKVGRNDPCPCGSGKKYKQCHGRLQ
Chain of Sialic acid-binding Ig-like lectin 9 (Homo sapiens) (Q9Y336 whole entry): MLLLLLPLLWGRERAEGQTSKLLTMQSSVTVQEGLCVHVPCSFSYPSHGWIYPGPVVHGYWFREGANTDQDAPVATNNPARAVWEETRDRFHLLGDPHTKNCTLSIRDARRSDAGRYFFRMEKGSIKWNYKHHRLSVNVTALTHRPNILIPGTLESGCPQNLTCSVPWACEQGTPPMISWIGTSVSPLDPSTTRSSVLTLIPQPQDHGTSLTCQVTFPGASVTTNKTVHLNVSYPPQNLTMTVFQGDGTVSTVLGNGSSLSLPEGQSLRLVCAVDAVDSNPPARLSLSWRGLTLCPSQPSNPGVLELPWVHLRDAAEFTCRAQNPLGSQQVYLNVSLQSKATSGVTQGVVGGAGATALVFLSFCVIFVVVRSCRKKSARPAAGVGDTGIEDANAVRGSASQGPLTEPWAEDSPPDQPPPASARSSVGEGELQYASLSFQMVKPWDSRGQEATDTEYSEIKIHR

Turning to `CC1CN(Cc2nccn2C)CCN1c1ccc2nncn2n1` (stereo unspecified), the Percent Effect in [1] is -5.26%; in experiment [2] it was 10.4%; in experiment [3] it was -8.38%; in experiment [4] it was 12.5%; in the experiment on Trypanosoma cruzi it was 5.62%; in experiment [5], 2.85%. The Percent Effect is 9.29% in experiment [6]; 7.44% in the experiment listed under Homo sapiens; 5.83% in experiment [7]; 21.9% in experiment [8]; -9.26% in [9].

For `COc1cc(C(C)=O)ccc1OCC(=O)N(C)Cc1cnn(C)c1`, the Percent Effect is -4.48% in experiment [1]; 21.1% in experiment [2]; -7.57% in [3]; 7.64% in [4]; 4.76% with Trypanosoma cruzi; 1.44% in experiment [5]. The Percent Effect was 6.18% in [6]; 6.99% in the experiment filed under Homo sapiens; 6.4% in experiment [7]; 25.9% in [8]; -10.6% in experiment [9].

On to `CN1CC(=O)N(c2ccsc2)CC12CCN(S(C)(=O)=O)C2` (stereo unspecified), for which the Percent Effect in experiment [1] was -4.15%; in experiment [2], 0%; in experiment [3], -4.23%; in [4], -4.81%; in the experiment with Trypanosoma cruzi, 6.84%; in experiment [5] it was -2.5%. Also, the Percent Effect in [6] is 20%; in the experiment filed under Homo sapiens, -12.5%; in experiment [7], 3.96%; in experiment [8] it was 11%; in [9] it was -0.42%.

In the case of `CSc1nccn1-c1cccc(C(=O)NCc2nnc(C)n2C)c1`, the Percent Effect in experiment [1] was -3.63%; in experiment [2], 13.2%; in [3], -0.262%; in experiment [4] it was 12.6%; in the experiment with Trypanosoma cruzi it was 4.01%; in experiment [5], 1.08%. Moreover, the Percent Effect is 3.98% in experiment [6]; 15.6% in the experiment listed under Homo sapiens; 6.4% in [7]; 23.5% in [8]; -2.71% in [9].

As for `CN(Cc1ccon1)C(=O)C1CC(=O)N(Cc2ccncc2)C1` (stereo unspecified), the Percent Effect in [1] is -6.1%; in experiment [2], 5.41%; in [3] it was -1.61%; in [4] it was 13.8%; with Trypanosoma cruzi it was -0.684%; in [5] it was 0.248%. For the same compound, the Percent Effect is 2.66% in experiment [6]; 14.7% in the experiment listed under Homo sapiens; 5.38% in experiment [7]; 8.64% in experiment [8]; -4.6% in experiment [9].

Turning to `Cc1n[nH]c(C)c1C1CCCN1C(=O)NCCSC(C)(C)C` (stereo unspecified), the Percent Effect in [1] was -2.09%; in experiment [2] it was 0%; in [3], 3.06%; in experiment [4] it was -3.83%; in the experiment on Trypanosoma cruzi it was -1.37%; in experiment [5], -0.909%. Moreover, the Percent Effect in experiment [6] is 0.887%; in the experiment filed under Homo sapiens, 4.14%; in experiment [7], 3.23%; in experiment [8], -2.5%; in experiment [9] it was -1.95%.

In the case of `O=C(NCc1nnc2n1CCC2)N(Cc1ccco1)C1CC1`, the Percent Effect in experiment [1] was -0.0964%; in [2], 8.11%; in [3], -2.14%; in experiment [4], 3.8%; in the experiment with Trypanosoma cruzi, -2.12%; in [5], -2.86%. The Percent Effect in [6] was 20.3%; in the experiment filed under Homo sapiens, 14.6%; in [7], 3.7%; in [8], 12.2%; in experiment [9] it was -2.31%.

Regarding `Cc1ccsc1C(=O)N1C[C@@H]2CN(Cc3ccoc3)CCO[C@@H]2C1`, the Percent Effect is 1.09% in experiment [1]; 18.9% in experiment [2]; 1.36% in experiment [3]; -11.6% in [4]; 5.18% in the experiment with Trypanosoma cruzi; 9.87% in experiment [5]. The Percent Effect in [6] is 12.7%; in the experiment listed under Homo sapiens, -6.4%; in [7], 6.49%; in experiment [8] it was 15.4%; in experiment [9], -1.54%.

For the compound `CN(CC1CN(Cc2cn3ccsc3n2)CCO1)c1cccnn1` (stereo unspecified), the Percent Effect in [1] was -3.37%; in experiment [2], 26%; in experiment [3], -3.91%; in experiment [4], -12.4%; in the experiment on Trypanosoma cruzi it was -7.54%; in [5] it was 1.47%. The Percent Effect was 23.5% in [6]; 15% in the experiment filed under Homo sapiens; 4.76% in [7]; 21.2% in experiment [8]; -26.4% in experiment [9].

Turning to `Cc1nccc([C@H]2C[C@@H]3CCN(S(=O)(=O)N(C)C)C[C@H]3O2)n1`, the Percent Effect was -2.42% in experiment [1]; 8.11% in [2]; -3.13% in experiment [3]; 27.4% in experiment [4]; 5.18% in the experiment with Trypanosoma cruzi; 17.6% in experiment [5]. Further, the Percent Effect was 3.35% in experiment [6]; -26.1% in the experiment filed under Homo sapiens; 4.3% in [7]; 16.1% in experiment [8]; -6.72% in [9].

In the case of `CC(=O)N1CCN(C(=O)c2cc(-n3cnnn3)ccc2Cl)CC1`, the Percent Effect is -7.31% in experiment [1]; 2.63% in [2]; -6.84% in [3]; 0.287% in experiment [4]; -2.63% with Trypanosoma cruzi; -4.73% in [5]. Besides, the Percent Effect in experiment [6] is 6.04%; in the experiment listed under Homo sapiens, 9.34%; in experiment [7] it was -2.13%; in experiment [8], -2.6%; in [9] it was 0.334%.

The record behind these values is ChEMBL document CHEMBL3988442, “University of Dundee, Small-Polar-MMV Screening Library” (2021).
